Assay outcomes (PubChem)
NPR1 activator: GC-A (human) enzyme activation; P16066; HEK293 GC-A cells, cGMP TR-FRET, EC30 ANP; 0% at EC30 ANP, 100% saturating ANP; activation, % at 10 µM; 370,000 compounds, 0.14% hits; AID 1671463; in the data active = activation above about 40%
Myeloid diff MLP: promotes myeloid progenitor differentiation; 360,000 compounds, 1% hits; AID 624256; ER-HoxA9 myeloid progenitors, lysozyme-GFP differentiation, flow cytometry; calls only at 10 µM;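 active = normalized GFP-positive differentiation at or above the plate's own cutoff, the solvent-only control mean plus 3 SD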;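 also: cells exposed to compound for four days before flow analysis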
Granule exo inh: lytic granule exocytosis inhibition | TALL-104 LAMP-1 surface exposure, flow cytometry; cells stimulated with thapsigargin and PMA | inhibition, % at 10 µM | 360,000 compounds, 0.66% hits | AID 651702;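 active = inhibition above about 55%, limit read from the data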
NPR2 activator: GC-B (human) receptor activation | P20594 | HEK293-GC-B cells, CNP EC30, cGMP TR-FRET; 0% at EC30 CNP, 100% saturating CNP | activation, % at 10 µM | 370,000 compounds, 0.11% hits;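 active = activation at 10 µM reaching about 35% in either raw or pattern-adjusted values, limit read from the data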
Myeloid diff: compounds promoting myeloid differentiation | ER-HoxA9 myeloid progenitors, GFP/Mac1 double-positive flow | 2,300 compounds, 2% hits | shares compounds with Myeloid diff MLP | calls only | AID 651706;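 active = share of green or green-and-red cells above 9 and 9% in run 1 or 4 and 3% in run 2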
GFP autofluor: counter-screen for myeloid differentiation promoters: compound fluorescence | 2,300 compounds, 7.4% hits | AID 651707 | shares compounds with Myeloid diff MLP | fluorescence response, % (concentration not given with the values) | ER-HoxA9 myeloid progenitors, no estrogen, GFP autofluorescence flow cytometry; vehicle wells 0%, positive control 100%;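 active = over 5% cells positive for green fluorescent reporter, or over 2% positive for both it and APC stain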
Hits are given with their value; 0 = inactive; ? = inconclusive; - = no result given; + = active, no number. Only some compounds are listed: those with a hit (about 1.8% of all), similar ones and a draw of the others.

SMILES	NPR1 activator	Myeloid diff MLP	Granule exo inh	NPR2 activator	Myeloid diff	GFP autofluor
c1ccc(COc2ncnc3c2ncn3CCCN2CCN(c3ccccn3)CC2)cc1	0	0	0	0	-	-
Cc1ccc2[nH]c3c(c2c1)CCN(C)C3	0	0	0	0	-	-
Cc1ccc(C2=NCCNC2=O)c(C)c1	0	0	0	0	0	0
c1cnc2ccc3ncccc3c2c1	0	0	0	0	-	-
C=CC[N+]1(CC#Cc2ccccc2)CCCC1	0	+	0	0	0	0
Nc1nc(SCc2ccccc2)c2ncn(C3CCCO3)c2n1 (stereo not given)	0	0	0	0	0	0
Cc1ccc(S(=O)(=O)NCCC(=O)Nc2ccc3c(c2)OCO3)cc1	0	0	0	0	0	0
Clc1ccc(C2=NN(c3ccccc3)C(c3ccco3)C2)cc1 (stereo not given)	0	0	0	0	-	-
COc1ccc(C)cc1NC(=O)c1c([N+](=O)[O-])cnn1C	0	0	0	0	-	-
Cc1ccc(-c2c(NC(=O)Nc3ccccc3)nc3ncccn23)cc1	0	-	-	0	-	-
O=C(Nc1cccc(C(=O)N2CCCCC2)c1)C1CCCC1	0	0	0	0	-	-
CC(=O)Nc1ccc2c(c1)C(=O)N(C)[C@H]1CC[C@H](CC(=O)NCc3ccc(F)cc3)O[C@@H]1CO2	0	-	-	0	-	-
C[C@H]1[C@@H](OC(=O)Oc2ccc([N+](=O)[O-])cc2)CC[C@@]23CCCN2C(=O)CCC[C@@H]13	0	-	-	0	-	-
Cc1cc(=O)oc2cc(OCC(=O)N3CCOCC3)ccc12	0	0	0	0	-	-
COc1ccc(C2=NOC(Cn3nc(-c4ccccc4)cc3C(=O)NCc3cccs3)C2)cc1 (stereo not given)	0	0	0	0	0	0
CCOc1cccc(=O)c2c(C)oc(C)c12	0	0	0	0	0	0
C=CCC[C@@H](CCCCC)OC(=O)/C=C/[C@H](O)[C@@H](O)C[C@H](O)CC=C	0	+	0	0	0	0
Cn1c(Cc2ccccc2)nnc1SCC(=O)Nc1ccccc1N1CCOCC1	0	0	0	0	0	0
COc1ccc(C(=O)COC(=O)c2cnc(C)cn2)cc1OC	0	0	0	0	0	0
Cc1cc(=O)oc2ccc(OCc3ccccc3)cc12	0	0	0	0	-	-
CCOC(=O)c1cc(-c2csc(-c3cccc(Cl)c3)n2)on1	0	0	0	0	-	-
CC1CCC2(CC1)NC(=O)N(CC(=O)Nc1ccc(F)cc1)C2=O (stereo not given)	0	0	0	0	-	-
COCCCNC(=O)c1ccc2c3c(onc13)-c1ccccc1C2=O	-	0	0	-	-	-
CCOc1ccccc1CNC(=O)Cn1ccc2cc(S(=O)(=O)N3CCCCCC3)ccc21	0	?	0	0	-	-
CN(C(=O)c1ccc(NC(=O)Cc2cccc(NC(=O)C3CCN(C(=O)C4CC4)CC3)c2)cc1)C1CC1	0	0	0	0	-	-
SMILES	NPR1 activator	Myeloid diff MLP	Granule exo inh	NPR2 activator	Myeloid diff	GFP autofluor
Cc1csc(SCC(=O)Nc2sc3c(c2C#N)CCC3)n1	0	0	0	0	0	0
Cc1ccc(C(=O)Nc2cccc(C(=O)N/N=C/c3ccc(O)cc3)c2)cc1	0	+	0	0	0	0
CCN1C[C@@H]2[C@@H]3C(=O)N(Cc4ccccc4)C(=O)[C@@H]3[C@](CC)(C1=O)N2C(=O)c1ccc(C(F)(F)F)cc1	0	0	0	0	-	-
CCOc1cc(S(=O)(=O)Nc2ccc(Cl)cn2)ccc1F	0	+	0	0	0	0
CC(=O)NC(c1ccccc1)c1nc(-c2ccccc2)cs1 (stereo not given)	0	0	0	0	-	-
COc1ccc(C)cc1NC(=O)COC(=O)c1c(-c2ccccc2)noc1C	0	0	0	0	-	-
CCn1c(=O)c(C(=O)NCc2cccnc2)c(O)c2ccccc21	0	0	0	0	0	0
COc1ccc(CN2C[C@]3(C=C4CCCCC4n4c(=O)n(-c5ccccc5)c(=O)n43)N=C2NC(=O)c2ccccc2)c(OC)c1 (stereo not given in full)	0	-	-	0	-	-
CCCNC(=O)N[C@H]1CC[C@@H](CCn2cc(-c3cccc(F)c3)nn2)O[C@@H]1CO	0	+	0	0	0	0
Cc1ccc(-c2cc(C(F)(F)F)c(C#N)c(SCCC#N)n2)o1	0	0	0	0	0	0
O=C(C(=O)N1CCN(c2ccncc2)CC1)c1cccc(Br)c1	0	0	0	0	-	-
O=c1c2ccccc2sn1-c1cccc(Cl)c1	0	0	0	0	-	-
CCOC(=O)c1c(NC(=O)C(C)Sc2cccc[n+]2[O-])sc2c1CCN(Cc1ccccc1)C2 (stereo not given)	0	+	0	0	0	0
O=C(NC1CCCCN(Cc2ccc(Cl)cc2)C1=O)c1ccc(F)c(F)c1 (stereo not given)	0	-	-	0	-	-
Cc1ccc2c(c1)S/C(=C\c1cccc[n+]1C)N2CCO	0	+	0	0	0	68
CC1(C(=O)Nc2cccc(C(F)(F)F)c2)Cc2c(-c3ccc4c(c3)OCO4)ccnc2O1 (stereo not given)	0	0	0	0	-	-
Cc1ccc(/C=N/c2sc(Cc3ccccc3)c(C)c2C(N)=O)o1	0	0	0	0	0	0
CN(C)c1ccc(NC(=O)CN2CCC(O)(c3ccccc3)CC2)cc1	0	0	0	0	0	0
O=C(COC(=O)/C=C/c1ccc(F)cc1)Nc1cc(C(F)(F)F)ccc1N1CCOCC1	0	0	0	0	-	-
Nc1cccc(C#Cc2ccc3c(c2)C(=O)/C(=C/c2ccsc2)O3)c1	0	0	0	0	0	0
COc1cc(NC(=O)c2cccc3c(-c4cnn(C)c4)coc23)cc(OC)c1OC	0	+	0	0	0	26
CC(=O)C1=C(C)N=c2s/c(=C/c3ccc4c(c3)OCO4)c(=O)n2C1c1ccc(N(C)C)cc1 (stereo not given)	0	+	0	0	0	22.4
CN(Cc1ccccc1F)C(=O)C1CCC(CNS(=O)(=O)c2cccc3cccnc23)CC1 (stereo not given)	0	-	-	0	-	-
COc1ccc(-c2cc(C)no2)cc1S(=O)(=O)N(C)c1ccc(C)cc1	0	?	0	0	-	-
